Where “and” joins values, the source holds several entries; their conditions need not be identical. Identical values can stand only once. Results filed as inconclusive are left out. Where a call stands in place of a potency, no number is given. Where a structure was tested more than once in an assay, its records may differ in their call. Calls of active or inactive are those of the source. Unless noted, calls follow the shape of the full dose curve.
Tests used:
[1] = qHTS assay to identify small molecule agonists of the peroxisome proliferator-activated receptor delta (PPARd) signaling pathway - cell viability counter screen (AID 743211; active = well fitted curve in the direction sought with a large enough effect in the repeat runs; an effect the other way counts as inactive or inconclusive; also: nearly all actives have a fitted effect of over 55% in size; also: potency is read from the fitted curve at half-maximal effect)
In short: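 In the same wells used for beta-lactamase reporter measurement, cytotoxicity is scored by CellTiter-Glo. HEK293H PPARd-bla cells receive compound for 17 h at 37C following a 5 h settling period.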

[2] = qHTS assay to identify small molecule antagonists of the peroxisome proliferator-activated receptor delta (PPARd) signaling pathway - cell viability counter screen (AID 743213; active = well fitted curve in the direction sought with a large enough effect in the repeat runs; an effect the other way counts as inactive or inconclusive; also: nearly all actives have a fitted effect of over 50% in size; also: potency is read from the fitted curve at half-maximal effect)
In short: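 Same-well viability: cells pre-incubated 5 h, dosed with compound plus 300 nM L165041, kept 17 h at 37 C, FRET substrate 2 h RT, then CellTiter-Glo 30 min RT and luminescence.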

[3] = qHTS assay to identify small molecule antagonists of the farnesoid-X-receptor (FXR) signaling pathway - cell viability counter screen (AID 743221; active = well fitted cell-killing curve with a large enough effect in the repeat runs, not every such curve was filed as active; also: nearly all actives have a fitted effect of over 50% in size; also: potency is read from the fitted curve at half-maximal effect)
In short: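 Here viability was scored by luminescence after CellTiter-Glo addition to wells already read for beta-lactamase. Prior treatment: compound plus CDCA (50 uM final), 16 h, 37 C, HEK 293T FXR-bla cells.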

[4] = qHTS assay to identify small molecule antagonists of the vitamin D receptor (VDR) signaling pathway - cell viability counter screen (AID 743225; active = well fitted curve in the direction sought with a large enough effect in the repeat runs; an effect the other way counts as inactive or inconclusive; also: nearly all actives have a fitted effect of over 50% in size; also: potency is read from the fitted curve at half-maximal effect)
In short: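 Compounds were pinned onto VDR-bla HEK 293T cells together with 1-alpha,25-dihydroxyvitamin D3 at 3 nM final. After 16 h at 37C and 5% CO2 plus the reporter readout, cell viability was measured by CellTiter-Glo luminescence (30 min, room temperature).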

[5] = qHTS assay to identify small molecule agonists of the NFkB signaling pathway - cell viability counter screen (AID 1159515); also: nearly all actives have a fitted effect of over 55% in size; also: potency is read from the fitted curve at half-maximal effect
In short: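 NFkB-bla ME-180 cells, 2,000/well, were plated overnight at 37 C, 5% CO2, then exposed to compounds in DMSO for 5 hr. After the bla FRET read, CellTiter-Glo was added to the same wells; luminescence was read after 30 min at room temperature.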

[6] = qHTS assay to identify small molecule agonists of the endoplasmic reticulum stress response signaling pathway (AID 1159516; active = well fitted activation curve with a large enough effect in the signal ratio in the repeat runs, not every such curve was filed as active; the % refers to the signal ratio)
In short: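 CellSensor ESRE-bla HeLa cells, carrying a beta-lactamase reporter driven by the ER stress response element, were plated overnight and exposed to compounds for 5 hr at 37 C. Reporter activity was read as FRET substrate fluorescence after 2 hr at room temperature.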

[7] = qHTS assay to identify small molecule agonists of the endoplasmic reticulum stress response signaling pathway - cell viability counter screen (AID 1159517); also: nearly all actives have a fitted effect of over 50% in size; also: potency is read from the fitted curve at half-maximal effect
In short: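 Cells, HeLa ESRE-bla; density, 1,500/well; dosing, 5 hr at 37 C, 5% CO2; readout, CellTiter-Glo luminescence after 30 min RT.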

[8] = qHTS assay to identify small molecule antagonists of the retinoid-related orphan receptor gamma (ROR-gamma) signaling pathway - cell viability counter screen (AID 1159520; active = well fitted curve in the direction sought with a large enough effect in the repeat runs; an effect the other way counts as inactive or inconclusive; also: nearly all actives have a fitted effect of over 50% in size; also: potency is read from the fitted curve at half-maximal effect)
In short: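 Cytotoxicity was read from cellular ATP (CellTiter-Glo luminescence) after 16 hr at 37 C with 1 uM doxycycline induction. The inducer was added 2 hr after compound transfer to Tet-on ROR gamma CHO cells.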

[9] = target: Nuclear receptor ROR-gamma (Homo sapiens) (UniProt P51449); assay: qHTS assay to identify small molecule antagonists of the retinoid-related orphan receptor gamma (ROR-gamma) signaling pathway (AID 1159521; active = well fitted curve in the direction sought with a large enough effect in the repeat runs; an effect the other way counts as inactive or inconclusive; also: nearly all actives have a fitted effect of over 50% in size; also: potency is read from the fitted curve at half-maximal effect)
In short: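 Test compounds were applied to Tet-on RORγ CHO cells 2 h ahead of doxycycline hyclate (1 uM final). Luciferase reporter activity was quantified by luminescence after 16 h at 37 C and 5% CO2.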

[10] = qHTS assay to identify small molecule agonists of the AP-1 signaling pathway - cell viability counter screen (AID 1159525); also: nearly all actives have a fitted effect of over 55% in size; also: potency is read from the fitted curve at half-maximal effect
In short: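 Luminescent ATP readout (Cell Titer Glo, 30 min RT), normalised to DMSO and tetra n-octyl ammonium bromide controls. Cells were ME-180 AP-1-bla in 0.5% dialyzed FBS Opti-MEM, with a 5 h, 37 °C compound exposure.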

[11] = qHTS assay to identify small molecule agonists of the AP-1 signaling pathway (AID 1159526)
[12] = target: Retinoic acid receptor RXR-alpha (Homo sapiens) (UniProt P19793); assay: qHTS assay to identify small molecule agonists of the RXR signaling pathway (AID 1159527); also: nearly all actives have a fitted effect of over 35% in size
Retinoic acid receptor RXR-alpha (Homo sapiens), sequence (P19793 whole entry, looked up): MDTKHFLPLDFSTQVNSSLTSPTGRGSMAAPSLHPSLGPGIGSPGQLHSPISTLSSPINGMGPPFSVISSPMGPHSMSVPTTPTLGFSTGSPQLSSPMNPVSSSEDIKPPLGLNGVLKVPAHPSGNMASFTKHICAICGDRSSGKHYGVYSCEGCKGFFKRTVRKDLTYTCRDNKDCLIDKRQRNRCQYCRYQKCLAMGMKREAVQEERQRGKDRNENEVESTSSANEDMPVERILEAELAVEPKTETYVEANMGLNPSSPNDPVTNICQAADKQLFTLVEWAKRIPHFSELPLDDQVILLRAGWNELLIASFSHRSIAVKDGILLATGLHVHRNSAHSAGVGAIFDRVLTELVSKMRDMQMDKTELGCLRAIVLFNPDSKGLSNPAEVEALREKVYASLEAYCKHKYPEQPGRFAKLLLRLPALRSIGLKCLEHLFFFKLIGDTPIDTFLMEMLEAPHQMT
In short: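 Using 9-cis retinoic acid as the reference agonist, chemicals were tested in HEK 293T cells […] for 16 hr; substrate loading lasted 2 hr at room temperature.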

[13] = target: Peroxisome proliferator-activated receptor delta (Homo sapiens) (UniProt Q03181); assay: qHTS assay to identify small molecule agonists of the peroxisome proliferator-activated receptor delta (PPARd) signaling pathway (AID 743212)
Peroxisome proliferator-activated receptor delta (Homo sapiens), sequence (Q03181 whole entry, looked up): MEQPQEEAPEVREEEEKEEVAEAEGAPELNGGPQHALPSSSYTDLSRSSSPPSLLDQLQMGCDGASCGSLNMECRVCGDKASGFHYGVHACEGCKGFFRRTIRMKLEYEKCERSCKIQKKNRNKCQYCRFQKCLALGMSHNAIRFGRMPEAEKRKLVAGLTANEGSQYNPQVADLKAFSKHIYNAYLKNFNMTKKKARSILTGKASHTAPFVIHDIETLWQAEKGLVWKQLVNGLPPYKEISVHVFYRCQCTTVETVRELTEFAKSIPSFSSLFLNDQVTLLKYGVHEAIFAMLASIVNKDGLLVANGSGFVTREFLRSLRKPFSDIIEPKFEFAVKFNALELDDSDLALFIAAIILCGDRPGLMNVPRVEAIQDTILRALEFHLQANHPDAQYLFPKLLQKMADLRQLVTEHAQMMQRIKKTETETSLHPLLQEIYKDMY
In short: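 HEK293H UAS-bla reporter cells, human PPARd system; compounds delivered in DMSO after 5 h plating, then at 37 C. Beta-lactamase FRET read, 2 h RT substrate step.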

[14] = target: Peroxisome proliferator-activated receptor delta (Homo sapiens) (UniProt Q03181); assay: qHTS assay to identify small molecule antagonists of the peroxisome proliferator-activated receptor delta (PPARd) signaling pathway (AID 743215; active = well fitted inhibition curve with a large enough effect in the signal ratio in the repeat runs, not every such curve was filed as active; the % refers to the signal ratio;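 also: cells stimulated with agonist L165041 at 300 nM final during compound exposure; series mostly up to about 62 µM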)
In short: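 PPARd UAS-bla HEK293H cells were pre-incubated 5 h at 37 C, then given test compounds in DMSO plus agonist L165041 (300 nM final). After 17 h at 37 C, beta-lactamase FRET substrate was added; fluorescence read after 2 h at room temperature.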

[15] = qHTS assay to identify small molecule agonists of the farnesoid-X-receptor (FXR) signaling pathway - cell viability counter screen (AID 743218; active = well fitted curve in the direction sought with a large enough effect in the repeat runs; an effect the other way counts as inactive or inconclusive; also: nearly all actives have a fitted effect of over 45% in size)
In short: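 FXR-UAS-bla HEK 293T cells, plated 5 h at 37 C, were exposed to compounds for 16 h at 37 C. CellTiter-Glo was then added to the same wells as the bla readout; luminescence read after 30 min at room temperature.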

[16] = target: Vitamin D3 receptor (Homo sapiens) (UniProt P11473); assay: qHTS assay to identify small molecule agonists of the vitamin D receptor (VDR) signaling pathway (AID 743222)
Vitamin D3 receptor (Homo sapiens), sequence (P11473 whole entry, looked up): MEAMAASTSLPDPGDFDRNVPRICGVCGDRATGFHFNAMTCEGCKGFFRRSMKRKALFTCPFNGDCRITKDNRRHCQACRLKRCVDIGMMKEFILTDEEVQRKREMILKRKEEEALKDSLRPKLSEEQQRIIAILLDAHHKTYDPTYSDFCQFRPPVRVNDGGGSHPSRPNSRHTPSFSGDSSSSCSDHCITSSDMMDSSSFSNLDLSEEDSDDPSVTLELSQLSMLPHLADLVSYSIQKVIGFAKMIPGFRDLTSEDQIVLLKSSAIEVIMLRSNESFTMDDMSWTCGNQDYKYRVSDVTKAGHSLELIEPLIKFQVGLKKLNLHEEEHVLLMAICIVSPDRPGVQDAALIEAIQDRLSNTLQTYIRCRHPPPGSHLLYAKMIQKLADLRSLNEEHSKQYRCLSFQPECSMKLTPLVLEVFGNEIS
In short: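 VDR-bla cells were plated 4 h at 37C/5% CO2, then exposed to compounds in DMSO for 16 h. After LiveBLAzer B/G FRET substrate addition and 2 h at room temperature, beta-lactamase reporter fluorescence was read.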

[17] = target: Vitamin D3 receptor (Homo sapiens) (UniProt P11473); assay: qHTS assay to identify small molecule antagonists of the vitamin D receptor (VDR) signaling pathway (AID 743223; active = well fitted inhibition curve with a large enough effect in the signal ratio in the repeat runs, not every such curve was filed as active; the % refers to the signal ratio; also: potency is read from the fitted curve at half-maximal effect)
In short: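 Inhibition of agonist-driven VDR signalling is scored in VDR-bla cells: 3 nM final 1alpha,25-dihydroxyvitamin D3 plus compound, 16 h at 37C, then beta-lactamase detection by FRET substrate fluorescence after 2 h.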

[18] = target: Bile acid receptor (Homo sapiens) (UniProt Q96RI1); assay: qHTS assay to identify small molecule antagonists of the farnesoid-X-receptor (FXR) signaling pathway (AID 743217; active = well fitted inhibition curve with a large enough effect in the signal ratio in the repeat runs, not every such curve was filed as active; the % refers to the signal ratio; also: potency is read from the fitted curve at half-maximal effect)
Bile acid receptor (Homo sapiens), sequence (Q96RI1 whole entry, looked up): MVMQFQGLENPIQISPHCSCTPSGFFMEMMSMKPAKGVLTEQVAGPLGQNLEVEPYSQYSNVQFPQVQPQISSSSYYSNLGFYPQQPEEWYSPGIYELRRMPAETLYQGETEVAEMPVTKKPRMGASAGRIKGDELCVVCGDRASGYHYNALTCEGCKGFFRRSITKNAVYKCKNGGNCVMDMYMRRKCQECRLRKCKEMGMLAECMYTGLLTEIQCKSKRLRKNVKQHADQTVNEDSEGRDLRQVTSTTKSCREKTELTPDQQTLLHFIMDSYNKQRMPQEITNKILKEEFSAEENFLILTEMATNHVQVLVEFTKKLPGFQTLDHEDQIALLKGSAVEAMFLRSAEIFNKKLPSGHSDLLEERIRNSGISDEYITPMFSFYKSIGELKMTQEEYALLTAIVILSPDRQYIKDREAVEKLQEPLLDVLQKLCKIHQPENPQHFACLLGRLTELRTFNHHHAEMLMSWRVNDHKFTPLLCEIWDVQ
In short: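 FXR-UAS-bla HEK 293T cells pre-incubated 5 h at 37 °C, then exposed to compounds with chenodeoxycholic acid (50 uM final) for 16 h at 37 °C. Beta-lactamase reporter read by LiveBLAzer B/G FRET substrate fluorescence after 2 h at room temperature.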

[19] = target: Bile acid receptor (Homo sapiens) (UniProt Q96RI1); assay: qHTS assay to identify small molecule agonists of the farnesoid-X-receptor (FXR) signaling pathway (AID 743220; active = well fitted activation curve with a large enough effect in the signal ratio in the repeat runs, not every such curve was filed as active; the % refers to the signal ratio)
In short: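 Beta-lactamase reporter under UAS control in GeneBLAzer FXR HEK 293T cells (5000/well) measured with LiveBLAzer FRET substrate after 2 h at room temperature. Compound exposure lasted 16 h at 37C.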

SMILES	Potency [1]	Potency [2]	Potency [3]	Potency [4]	Potency [5]	outcome [6]	Potency [7]	Potency [8]	Potency [9]	Potency [10]	Potency [11]	Potency [12]	outcome [13]	outcome [14]	Potency [15]	outcome [16]	Potency [17]	Potency [18]	outcome [19]
CCCC[n+]1cccc(C)c1	inactive	inactive	inactive	inactive	inactive	inactive	inactive	inactive	inactive	inactive	inactive	inactive							
CCCCn1cc[n+](C)c1C	inactive	inactive	inactive	inactive	inactive	inactive	inactive	inactive		inactive	inactive	inactive							
CCOP(=S)(OCC)Oc1ccc2c(C)c(Cl)c(=O)oc2c1	inactive	inactive	inactive	inactive	inactive	inactive	inactive	inactive	inactive	inactive	inactive		inactive	inactive					
O=C(O)CC(O)(CC(=O)O)C(=O)O	inactive	inactive	inactive	inactive	inactive	inactive	inactive	inactive		inactive	inactive	inactive	inactive	inactive	inactive	inactive	inactive		
CCCCCCCCCCCCCC[P+](CCCCCC)(CCCCCC)CCCCCC	7.8 µM (active) and 2.47 µM (active) and 61.6 nM (active)	15.6 µM (active) and 3.92 µM (active)	22 µM (active) and 15.6 µM (active) and inactive	19.6 µM (active) and 17.5 µM (active)	19.6 µM (active) and 24.7 µM (active) and inactive	inactive	31 µM (active) and 27.8 µM (active) and inactive	9.73 µM (active) and 19.5 µM (active)		11 µM (active) and 19.7 µM (active) and inactive	inactive		inactive					inactive	inactive
CC(=O)[O][Hg][c]1ccccc1	611 nM (active) and 977 nM (active) and 2.98 µM (active)	1.53 µM (active) and 1.1 µM (active) and 1.68 µM (active)	1.09 µM (active) and 1.1 µM (active) and 2.98 µM (active)	1.37 µM (active) and 2.19 µM (active) and 2.39 µM (active)	485 nM (active) and 549 nM (active) and 1.34 µM (active)		485 nM (active) and 692 nM (active) and 2.13 µM (active)	304 nM (active) and 969 nM (active) and 422 nM (active)	429 nM (active) and 545 nM (active) and 750 nM (active)	1.37 µM (active) and 2.45 µM (active) and 4.25 µM (active)						inactive	863 nM (active) and 2.13 µM (active)	776 nM (active)	
CCCCCCCCCCCCOS(=O)(=O)O	38.9 µM (active) and inactive	38.9 µM (active) and inactive	inactive	34.7 µM (active) and inactive	inactive	inactive	inactive	inactive		55 µM (active) and inactive	inactive	inactive							
CN(C)[C@@H]1C(=O)C(C(N)=O)=C(O)[C@@]2(O)C(=O)C3=C(O)c4c(O)cccc4[C@@](C)(O)[C@H]3[C@H](O)[C@@H]12	inactive	inactive	inactive	inactive	inactive	inactive	inactive	inactive		inactive	inactive	inactive							
